Measured values: PubChem BioAssay AID652190 (Johns Hopkins Ion Channel Center, 2013)

These compounds were tested against Inward rectifier potassium channel 2 (Mus musculus) (UniProt P35561) (assay: Kir2.1 channel inhibition, specificity check, SAR follow-up, selectivity assay for TASK1 inhibitor project, cell-based, FluxOR thallium flux, HEK293, CRC (AID 652190)). Conditions: Kir2.1-expressing cells; series mostly up to 30 µM; fluorescence ratio, lower = inhibition: at the top concentration;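 active means peak inhibition above 30% at some tested dose, together with a fitted dose response curve; inactive means no inhibition at all doses, or no curve obtained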.
Inward rectifier potassium channel 2 (Mus musculus), sequence (P35561 whole entry, looked up): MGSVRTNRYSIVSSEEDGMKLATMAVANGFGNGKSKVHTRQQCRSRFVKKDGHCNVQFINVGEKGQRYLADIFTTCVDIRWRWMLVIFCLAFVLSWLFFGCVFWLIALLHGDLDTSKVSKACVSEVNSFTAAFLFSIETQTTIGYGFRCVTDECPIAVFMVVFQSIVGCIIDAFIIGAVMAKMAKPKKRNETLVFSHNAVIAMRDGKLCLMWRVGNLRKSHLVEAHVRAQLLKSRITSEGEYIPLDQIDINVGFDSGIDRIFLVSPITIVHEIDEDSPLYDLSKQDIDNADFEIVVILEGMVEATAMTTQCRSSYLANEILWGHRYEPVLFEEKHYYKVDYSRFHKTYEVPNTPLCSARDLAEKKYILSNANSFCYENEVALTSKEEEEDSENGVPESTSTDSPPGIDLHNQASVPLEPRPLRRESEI

Fluorescence ratio, lower = inhibition, inactive:
COc1ccccc1C(=O)Nc1cc(NC(=O)c2cccc(C)c2)ccc1F 1.34
CC(C)c1ccccc1C(=O)Nc1cccc(NC(=O)c2ccccc2OC(F)(F)F)c1 1.83
CC(C)Oc1ccccc1C(=O)Nc1cccc(NC(=O)c2ccccc2OC(F)(F)F)c1 1.86
COc1ccc(F)cc1C(=O)Nc1cccc(NC(=O)c2cccc(C)c2)c1 1.44
Cc1cccc(C(=O)Nc2cccc(NC(=O)c3cccc(F)c3)c2)c1 1.4
CCCC(=O)C1CCN(c2ncnc3c2CN(C(=O)c2ccc(-c4ccccc4)cc2)CC3)CC1 1.51
COc1ccccc1C(=O)Nc1cc(NC(=O)c2ccccc2C(C)C)ccc1F 1.84
COc1c(F)cccc1C(=O)Nc1cccc(NC(=O)c2cccc(C)c2)c1 1.33
COc1ccc(CC(=O)NCc2ccccc2-c2ccccc2C(=O)NCc2ccc(F)cc2F)cc1 1.35
COc1ccccc1C(=O)Nc1cccc(NC(=O)c2cccc3ccccc23)c1 1.82
COc1cnccc1C(=O)Nc1cccc(NC(=O)c2cccc(C)c2)c1 1.23
